Each structure is given as a SMILES string. ± gives the standard deviation of the averaged measurements.
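Further: viability read as CCK-8 absorbance at 450 nm in cells co-exposed to the GPX4 inhibitor RSL3, relative to a 0.01% DMSO vehicle control.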

The test concerns HT-1080. Description: relative cell viability with RSL3 co-treatment (fraction of control); higher = stronger protection from RSL3-induced ferroptosis (higher viability). As to conditions: 10 µM.
With `CC(C)(C)c1cc(C=C(C#N)C#N)cc(Br)c1O`, the relative cell viability is 0.473 ± 0.015.

Consider `O=c1[nH]c2ccc(Cl)cc2c(N[C@@H]2CN3CCC2CC3)c1-c1nc2ccccc2[nH]1`, for which the relative cell viability turned out to be 0.63 ± 0.046.

Turning to `COc1ccc2c(c1)/C(=C/c1cnc[nH]1)C(=O)N2`, the relative cell viability was 0.797 ± 0.011.

In the case of `Cc1ccccc1-n1c(Cn2ncc3c(N)ncnc32)nc2cccc(C)c2c1=O`, the relative cell viability is 0.727 ± 0.049.

For the compound `C/C(O)=C(\C#N)C(=O)Nc1cc(Br)ccc1Br`, the relative cell viability came to 0.54 ± 0.085.

Take `Cn1cc(C2=C(c3cn(C4CCN(Cc5ccccn5)CC4)c4ccccc34)C(=O)NC2=O)c2ccccc21`: the relative cell viability was determined as 0.807 ± 0.061.

Take `CC(C)(C)c1cc(C=C(C#N)C#N)cc(C(C)(C)C)c1O` [Tyrphostin 9]: the relative cell viability amounted to 0.413 ± 0.021.

For `CCN1CCN(C(=O)Cc2ccc(Nc3ncc(F)c(Nc4ccc(C(=O)Nc5ccccc5Cl)cc4)n3)cc2)CC1` [Aurora A Inhibitor I], the relative cell viability was 0.473 ± 0.13.

Turning to `COc1ccc(N(C(=O)Oc2c(C)cccc2C)c2ccnc(Nc3ccc(N4CCN(C)CC4)cc3)n2)c(OC)c1`, the relative cell viability came out at 0.8133 ± 0.0058.

Values taken from the supplement of paper PMC9588786.
